# Laboratory results taken from the supplement of paper PMC3334620.
# In all, about 33,000 sequences were measured (“E-score (-0.5 to 0.5)”: median about -0.041, highest 2% from about 0.37 on). This excerpt belongs to a sample that is enriched for the highest values.
# Biological target: T1, Ecm22 (UniProt Q05958)
# T1 sequence: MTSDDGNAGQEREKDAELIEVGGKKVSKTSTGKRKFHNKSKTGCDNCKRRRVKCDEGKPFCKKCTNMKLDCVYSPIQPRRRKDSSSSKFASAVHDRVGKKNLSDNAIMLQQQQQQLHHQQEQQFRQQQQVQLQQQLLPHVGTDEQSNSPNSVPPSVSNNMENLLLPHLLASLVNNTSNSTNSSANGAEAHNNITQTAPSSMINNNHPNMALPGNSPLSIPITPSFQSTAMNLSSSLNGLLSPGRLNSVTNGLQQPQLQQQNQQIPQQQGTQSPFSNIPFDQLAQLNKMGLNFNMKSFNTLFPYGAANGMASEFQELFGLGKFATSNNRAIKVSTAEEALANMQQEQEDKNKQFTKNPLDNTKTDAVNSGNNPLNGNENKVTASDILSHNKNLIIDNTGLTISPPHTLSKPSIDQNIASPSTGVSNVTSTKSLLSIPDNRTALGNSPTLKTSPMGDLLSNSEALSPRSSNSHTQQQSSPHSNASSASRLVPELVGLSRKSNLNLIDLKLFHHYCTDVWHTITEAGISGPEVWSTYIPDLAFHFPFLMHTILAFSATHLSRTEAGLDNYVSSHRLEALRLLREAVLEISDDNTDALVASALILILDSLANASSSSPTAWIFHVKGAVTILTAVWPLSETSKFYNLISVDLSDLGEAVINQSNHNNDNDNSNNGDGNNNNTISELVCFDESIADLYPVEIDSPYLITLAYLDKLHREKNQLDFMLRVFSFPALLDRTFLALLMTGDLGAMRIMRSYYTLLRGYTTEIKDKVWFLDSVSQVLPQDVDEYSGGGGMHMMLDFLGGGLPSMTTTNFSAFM
# Test: PBM E-score (8-mer binding enrichment) (E-score (-0.5 to 0.5)); higher = stronger / more preferred TF binding
# Settings: protein concentration: 200 nM; construct: GST-full length
# Protocol: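 Universal 'all 10-mer' protein binding microarrays (Agilent AMADID 015681) probed with GST-tagged S. cerevisiae TFs (full-length or DBD) made by in vitro transcription/translation (PURExpress), about 100-200 nM. Bound TF was detected with fluorescent anti-GST. Each ungapped 8-mer (which stands for itself and its reverse complement) is scored by the PBM enrichment score (E-score), a modified Wilcoxon-Mann-Whitney statistic from -0.5 to +0.5, computed with the Universal PBM Analysis Suite. Scale: above 0.35 generally sequence-specific binding.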
row,Sequence,PBM E-score
1,GCGCGACC,0.173
2,ACACTCCT,-0.163
3,GTAACGAC,0.289
4,AAGAGCGT,0.0857
5,AAGCTTCA,-0.0703
6,GGTACAAA,-0.0856
7,AGTCGTGC,-0.0872
8,ATGAACGC,0.118
9,ATACGGAC,0.362
10,CCGTTAGA,0.0314
11,ACGCTACG,0.382
12,ACCGTAGC,0.163
13,CTCCCGTC,0.121
14,GCAACTGA,0.0723
15,ACGAGAAT,0.385
16,CAACTCTC,-0.11
17,ACGTTTAG,0.33
18,AATTCGTG,-0.036
19,ATCCTTTA,-0.159
20,ACTAAGGA,0.1
21,CGAGTATC,0.246
22,ATGAGAGG,-0.151
23,ACGTTTAA,0.365
24,ACCCCCTC,-0.274
25,GGTTCCTA,-0.128

row,Sequence,PBM E-score
1,ATCGAGAG,0.0766
2,AGTACAGA,0.0225
3,ACGGCCCG,0.208
4,ATAGGTTC,0.00586
5,AACGACAG,0.412
6,ATTTCGTG,0.0706
7,ACGAATTC,0.269
8,CACGACAG,0.0642
9,CCGTATGC,0.268
10,ATAAGGAG,-0.0163
11,ACTACGAA,0.25
12,GGGTCGTA,0.439
13,ACATGGGC,-0.263
14,GACGAGTA,0.117
15,AGTCGCTC,0.177
16,ACCGTTCT,0.135
17,CGTACCGC,0.47
18,AACCGAGA,0.312
19,ACGTTCTA,0.0664
20,GTAACCGA,0.332
21,CTGTACAA,-0.0518
22,ATTGTACA,-0.0596
23,CTTTTGCC,-0.0531
24,GATCGTAA,0.387
25,GCCGTACC,0.441

row,Sequence,PBM E-score
1,ACGTAGTC,-0.158
2,GATCAGGA,-0.069
3,ACATCGTC,0.0184
4,AGTACACA,0.18
5,CATATATC,0.0903
6,ATGACGGG,-0.125
7,AGTAGGCC,0.00266
8,ACCTTAAC,0.0365
9,ACACGATA,0.152
10,CGCTCGGA,0.252
11,ACGAGTAA,0.396
12,AGCGGGTA,0.107
13,ACGACAGT,0.382
14,AAGGCGCA,-0.0313
15,CATACGGA,0.362
16,AGTGTACG,0.389
17,CTTTGGCA,-0.144
18,TCCCCGGA,0.00406
19,CTGCAAAA,-0.0893
20,AGTCGTAG,0.304
21,CTGTTCCA,-0.186
22,CTTCGTCA,0.117
23,GGATGGTA,-0.0324
24,CGTCGTAA,0.446
25,CCTTCCCG,-0.043

row,Sequence,PBM E-score
1,AACGAGCG,0.459
2,AAGCTCGA,0.0757
3,CAACGAAC,0.272
4,CTGAAGTA,-0.134
5,ATCGTACA,0.465
6,CCGTCGGA,0.0756
7,ATATCGTA,0.413
8,ATAAATTA,0.326
9,AATGAGTC,-0.0397
10,ATTTCTGA,-0.286
11,GACTGAAC,0.0447
12,ATCGTAAG,0.308
13,GTTCACCA,0.0888
14,CCGAGCTC,0.219
15,TCGAACGA,0.373
16,GCTTCCGA,0.0694
17,CACTGGGG,-0.267
18,AAACACCG,0.14
19,GGCCCGGA,-0.142
20,CCACGAGA,-0.117
21,GCATACGC,0.199
22,ACTGGCAT,-0.182
23,TCGACAAA,0.178
24,GCGACCGA,0.218
25,ACTGTGAG,-0.105

row,Sequence,PBM E-score
1,ATTGTACG,0.431
2,GATGAGGA,-0.0394
3,GATACGGC,0.32
4,ATCATACA,0.0909
5,CGTACCGA,0.447
6,GCCGTACA,0.371
7,ACGACGTC,0.393
8,ATGAGGTG,-0.127
9,AATCGTAA,0.333
10,GACGACTA,-0.121
11,GCGACGCA,0.173
12,GTACGGAA,0.4
13,CTGGCTCC,-0.202
14,AAAGCAGG,-0.203
15,AGTACGAA,0.42
16,AACGAGGC,0.434
17,GCTAACGA,0.281
18,ATACGGGG,0.386
19,ATTGACTC,-0.0667
20,CAGAACGA,0.379
21,CGGATCTA,0.0938
22,ATAGTACA,0.151
23,AAAAACGG,0.13
24,AATTACGA,0.361
25,AGCTGCCA,-0.171

row,Sequence,PBM E-score
1,ACGTCGCG,0.162
2,GAGTCTAA,-0.115
3,AGCGGGAG,-0.188
4,AAACGAGA,0.463
5,CAAACGTA,0.186
6,GCGAAATA,0.0791
7,TACGATGA,0.438
8,ACGGAACC,0.218
9,ATTAAACA,-0.163
10,ACTCGTCT,0.172
11,AGGAACGG,0.459
12,ACGAGGCC,0.376
13,AACATCAA,0.0313
14,AGAACGTG,-0.0515
15,GTTTCGTA,0.44
16,ATCTCGTC,0.158
17,CCCAGGTC,-0.218
18,CGAGCACA,0.225
19,CCTACGAC,0.232
20,ATCTACCC,0.0111
21,ACTCGTAA,0.437
22,CCAGAGAA,0.0432
23,CCGTACGG,0.378
24,AGAAGGCA,-0.166
25,ACATAGCA,-0.131

row,Sequence,PBM E-score
1,GGGTACGA,0.491
2,AACCGCGC,-0.0112
3,CGTATGGA,0.383
4,GTGGCAAA,-0.187
5,AAATACGC,0.194
6,AAACGCTT,0.00074
7,ACTTCACC,0.0335
8,GCGAACGC,0.138
9,CGCAGAAG,0.00639
10,CCATCGTC,0.00759
11,CCCCGCCA,0.0635
12,GAGTACAA,0.0511
13,GACGAAAC,0.287
14,GACTTCGC,0.232
15,CCGAGAAA,0.247
16,AGTACGCG,0.197
17,CGACAAAG,0.192
18,TAATACTA,0.114
19,CCTATAGC,-0.248
20,CCCTCAAA,-0.157
21,GCGTTTAA,0.28
22,AGTCCCAA,-0.193
23,CTACGATC,0.325
24,AACGAGTG,0.421
